# In PubChem BioAssay AID1745845 (National Center for Advancing Translational Sciences (NCATS), 2022):
# In all, about 360,000 compounds went through this assay and about 2,600 (0.72%) were called active. About 5% were inconclusive and are not listed. Only a selection was taken, and actives are over-represented in it overall. Unmarked numbers belong to inactive results. Calls follow the shape of the dose curve; as a rule, active = well fitted inhibition curve with a large enough effect; inconclusive = small, poorly fitted or top-dose-only effect; inactive = no such curve, though single readings can be large or run the other way.
# Experiment: Primary qHTS for Inhibitors of ATXN expression; also: nearly all actives have a fitted effect of over 55% in size
# Settings: HEK-293 ATXN2-luciferase reporter, luminescence, 24 h; series mostly up to 57 µM; activity change, negative = inhibition: at the top concentration
# Summary of the method: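 ATXN2-luciferase reporter cells (luciferase flanked by upstream and downstream ATXN2 gene portions) were treated 24 h at 37 °C with compounds at up to 57 uM. SteadyGlo luminescence gave expression; GF-AFC fluorescence gave viability.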
# % is scaled to controls: 0 for no effect and ±100 for the full control effect; potency is read from the fitted curve at half-maximal effect.
Compound,"activity change, negative = inhibition [%]",Potency
CN(C)C(=O)c1cccc(-c2cnc3sc(NCc4ccc5c(c4)OCO5)nn23)c1,-19,–
CSc1nc(-c2ccc(F)cc2)nc2c1Cc1c(CO)cnc(C)c1O2,0.751,–
COc1ccc(OCC(O)CNCCNc2nccc(C(F)(F)F)n2)cc1 (stereo unspecified),-14.1,–
COc1ccc(Sc2ccc(NC(=O)c3cccc(Cl)c3)cc2C#N)cc1,-0.357,–
CN(Cc1ccccc1)c1ncnc2onc(-c3ccc(F)cc3)c12,-8.81,–
Cc1ccc(C(=O)Nc2cccc(C(F)(F)F)c2)cc1Nc1nc(-c2cccnc2)nc2c1cnn2C,–,24.3 µM (active)
O=C(/C=C/c1ccc([N+](=O)[O-])o1)NNC(=O)c1ccc(F)cc1,–,6.31 µM (active)
O=C(CSc1cccc2cccnc12)N/N=C/c1cccnc1,–,22.4 µM (active)
O=C(Nc1ccnn1C1CCN(Cc2cccc(OCCO)c2)CC1)C1CCCC1,6.2,–
CNN/C(N=Cc1ccc([N+](=O)[O-])s1)=N\S(=O)(=O)c1cc(C)c(Cl)cc1SCc1ccccc1,4.25,–
CCOC(=O)C1CCN(c2nc3c(S(=O)(=O)c4ccc(CC)cc4)nnn3c3ccc(Cl)cc23)CC1,7.33,–
CCc1nc2c(cnn2-c2ccc(C)cc2)c(=O)n1-c1ccc(C)cc1,8.05,–
Cc1cc(N/C=C\C(=O)c2ccc(Cl)c(Cl)c2)no1,19,–
COc1cccc(CN2CCC(C(=O)NC(c3ccc4c(c3)OCO4)c3ccccn3)CC2)c1 (stereo unspecified),-4.28,–
CCN(CC)CCNC(=O)c1c(C)[nH]c(C=C2C(=O)Nc3ccc(F)cc32)c1C,–,44.4 µM (active)
O=C(NC1=CC(=O)c2ccccc2C1=O)c1ccccc1,–,7.94 µM (active)
Cc1ccc(S(=O)(=O)N2CCc3cc(C(=O)Nc4ccc(Cl)cc4C)ccc32)cc1,2.14,–
COc1cccc2sc(N(CCCN(C)C)C(=O)C(c3ccccc3)c3ccccc3)nc12,–,22.4 µM (active)
CCCn1c2ccccc2c2cnn(CC(=O)NCCCN3CCCCC3CC)c(=O)c21 (stereo unspecified),-19.6,–
COc1cccc(CNC(=O)c2cc(=O)[nH]c3ccc(S(=O)(=O)N4CCCCC4)cc23)c1,-1.53,–
CC(C)Cn1c(C2CC(=O)N(c3ccccc3Cl)C2)nc2ccccc21 (stereo unspecified),0.8,–
CC(C)C[C@H]1CNC(=S)N1C[C@H]1CCCN1C[C@H](Cc1ccc(O)cc1)N1C[C@H](Cc2ccc(O)cc2)N(CC2CCCCC2)C1=S,–,28.2 µM (active)
CCCCCn1c(=O)[nH]c2cc(C(=O)NCCN(C)CCCC)ccc2c1=O,-7.68,–

Compound,"activity change, negative = inhibition [%]",Potency
Cc1ccc(NC(=O)c2cccc(S(=O)(=O)N3CCCc4ccccc43)c2)nc1,-32.7,–
CC(C)Oc1ccc(CN2CCC(n3nccc3NC(=O)c3cccnc3)CC2)cc1,-14.9,–
CC(Nc1ccc(-c2nc(-c3ccco3)no2)cc1[N+](=O)[O-])c1ccccc1 (stereo unspecified),30.4,–
CC(C)Sc1oc(-c2cccs2)nc1S(=O)(=O)c1ccc(Cl)cc1,–,inactive
COC(=O)[C@]12CCCCC=C1N(CCC1=CCCCC1)C(=O)[C@H](CC(=O)NCC1CCCCC1)C2,-33.3,–
Cc1ccccc1-c1nc(SCC(=O)N(C)c2ccccc2)c2c(=O)n(C)c(=O)n(C)c2n1,6,–
O=C(O)c1cc([N+](=O)[O-])c(Nc2cccc3ccccc23)c([N+](=O)[O-])c1,46.8,–
NC(=O)C1CCN(C(=O)c2cccc(NC(=O)c3nsc4ccccc34)c2)CC1,27,–
CO[C@H]1C=CO[C@@]2(C)Oc3c(C)c(O)c4c(O)c(c(/C=N/N5CCN(C)CC5)c(O)c4c3C2=O)NC(=O)/C(C)=C\C=C[C@H](C)[C@H](O)[C@@H](C)[C@@H](O)[C@@H](C)[C@H](OC(C)=O)[C@@H]1C,16.3,–
CC1=CC(C)(C)Nc2ccc(OC(=O)C(Cc3ccccc3)N3C(=O)C4CCCCC4C3=O)cc21 (stereo unspecified),-33.8,–
C[C@@H]1CCC[C@H](C)N1CCCC(O)(c1ccccc1)c1ccccn1 (stereo partly specified),-0.369,–
COc1cc(NC(=O)CN2CCN(S(=O)(=O)c3ccc(Br)cc3)CC2)cc(OC)c1,2.9,–
COc1cccc(CNC(=O)C(=O)NCC(c2cccs2)S(=O)(=O)c2ccccc2)c1 (stereo unspecified),-24.1,–
CCOc1cc2[nH]c(=O)n(Cc3ccc(C(=O)NCCN(CC)CC)cc3)c(=O)c2cc1OCC,-1.01,–
CCOC(=O)C1=C(c2ccc(OC)cc2)C(=O)c2ccccc2C1=O,–,5.01 µM (active)
Cc1ccc(NS(=O)(=O)c2cc3c(cc2Br)NC(=O)CO3)cc1C,-9.96,–
Cc1ccccc1NC(=O)Cn1c(=O)n(Cc2ccco2)c(=O)c2ccc(C(=O)NC3CCCC3)cc21,-0.759,–
Cn1c(=O)c(C(=O)O)nn(-c2ccccc2)c1=O,13.3,–
NC(=O)CSc1oc(-c2cccs2)nc1S(=O)(=O)c1ccccc1,4.16,–
COc1ccc(CCNC(=O)CCc2ccccc2O)cc1OC,-8.28,–
CCCCC(=O)NC(c1ccc(OC)c(OC)c1)c1ccc2cccnc2c1O (stereo unspecified),–,5.01 µM (active)
Cc1cc(N/N=C\c2ccc(Br)cc2)nc(-n2nc(C)cc2C)n1,–,10 µM (active)
CC(C)(C)c1ccc(OCC(=O)N2CCC(c3nc4ccccc4s3)CC2)cc1,5.8,–
